# Reference: PubChem BioAssay AID1159580 (chemical genetic matrix, 2015)
# Out of some 5,500 compounds screened, about 2,000 (36%) were called active. Another 18% or so got no clear call; they are omitted. This is one part of the list. Unmarked numbers belong to inactive results. Rule as the data show it: active = normalized growth mostly below about 0.91 (no sharp cut-off); inconclusive = no clear call, values can overlap the other calls; inactive = mostly above about 0.92.
# Assay: chemical genetic growth profiling, strain panel (AID 1159580);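 also: tested at 20 µM; growth read once vehicle control cultures reached saturation at 30 °C; 1 = growth at the plate median or of vehicle wells; lower values mean less growth of the strain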
# Conditions: growth OD
# [1] = S. cerevisiae deletion strains, locus YAL013W, strain DEP1, stronger effect = lower value
# [2] = S. cerevisiae deletion strains, locus YBR229C, strain ROT2, stronger effect = lower value
# [3] = S. cerevisiae deletion strains, locus YDL101C, strain DUN1, stronger effect = lower value
# [4] = S. cerevisiae deletion strains, locus YDL134C, strain PPH21, stronger effect = lower value
# [5] = S. cerevisiae deletion strains, locus YDR150W, strain NUM1, stronger effect = lower value
# [6] = S. cerevisiae deletion strains, locus YEL061C, strain CIN8, stronger effect = lower value
# [7] = S. cerevisiae deletion strains, locus YHR030C, strain SLT2, stronger effect = lower value
# [8] = S. cerevisiae deletion strains, locus YJR043C, strain POL32, stronger effect = lower value
# [9] = S. cerevisiae deletion strains, locus YKL190W, strain CNB1, stronger effect = lower value
# [10] = S. cerevisiae deletion strains, locus YLR039C, strain RIC1, stronger effect = lower value
# [11] = S. cerevisiae deletion strains, locus YLR262C, strain YPT6, stronger effect = lower value
# [12] = S. cerevisiae deletion strains, locus YMR263W, strain SAP30, stronger effect = lower value
# [13] = S. cerevisiae deletion strains, locus YMR307W, strain GAS1, stronger effect = lower value
# [14] = S. cerevisiae deletion strains, locus YPL241C, strain CIN2, stronger effect = lower value
compound,measurement,setting,value
COC(=O)[C@H]1[C@H]2C[C@H]3c4[nH]c5ccccc5c4CCN3C[C@H]2CC[C@@H]1O,normalized growth,[1],0.998
same,normalized growth,"S. cerevisiae deletion strains, locus YBR021W, strain FUR4, stronger effect = lower value",1
same,normalized growth,[2],1.01
same,normalized growth,"S. cerevisiae deletion strains, locus YCL029C, strain bik1, stronger effect = lower value",1
same,normalized growth,"S. cerevisiae deletion strains, locus YDL035C, strain GPR1, stronger effect = lower value",1.01
same,normalized growth,"S. cerevisiae deletion strains, locus YDL074C, strain BRE1, stronger effect = lower value",1.02
same,normalized growth,[3],1.01
same,normalized growth,[4],1.01
same,normalized growth,"S. cerevisiae deletion strains, locus YDL185W, strain tfp1, stronger effect = lower value",1.01
same,normalized growth,"S. cerevisiae deletion strains, locus YDL192W, strain arf1, stronger effect = lower value",1
same,normalized growth,"S. cerevisiae deletion strains, locus YDR101C, strain arx1, stronger effect = lower value",1.01
same,normalized growth,[5],1.01
same,normalized growth,"S. cerevisiae deletion strains, locus YDR162C, strain NBP2, stronger effect = lower value",1.01
same,normalized growth,"S. cerevisiae deletion strains, locus YDR318W, strain mcm21, stronger effect = lower value",1
same,normalized growth,"S. cerevisiae deletion strains, locus YDR388W, stronger effect = lower value",1
same,normalized growth,"S. cerevisiae deletion strains, locus YDR502C, strain sam2, stronger effect = lower value",1.01
same,normalized growth,[6],1.01
same,normalized growth,"S. cerevisiae deletion strains, locus YER110C, stronger effect = lower value",1
same,normalized growth,"S. cerevisiae deletion strains, locus YER155C, strain BEM2, stronger effect = lower value",1.01
same,normalized growth,"S. cerevisiae deletion strains, locus YER167W, strain BCK2, stronger effect = lower value",1.01
same,normalized growth,"S. cerevisiae deletion strains, locus YGL078C, strain dbp3, stronger effect = lower value",1.01
same,normalized growth,"S. cerevisiae deletion strains, locus YGL086W, strain mad1, stronger effect = lower value",1.01
same,normalized growth,"S. cerevisiae deletion strains, locus YGL248W, strain PDE1, stronger effect = lower value",1.01
same,normalized growth,"S. cerevisiae deletion strains, locus YGR135W, strain pre9, stronger effect = lower value",0.988
same,normalized growth,"S. cerevisiae deletion strains, locus YGR229C, strain SMI1, stronger effect = lower value",1.01
same,normalized growth,"S. cerevisiae deletion strains, locus YGR252W, strain gcn5, stronger effect = lower value",0.977
same,normalized growth,[7],1.01
same,normalized growth,"S. cerevisiae deletion strains, locus YHR079C, strain IRE1 (second series), stronger effect = lower value",1
same,normalized growth,"S. cerevisiae deletion strains, locus YHR094C, strain hxt1, stronger effect = lower value",1
same,normalized growth,"S. cerevisiae deletion strains, locus YHR129C, strain ARP1, stronger effect = lower value",1.01
same,normalized growth,"S. cerevisiae deletion strains, locus YHR200W, strain rpn10, stronger effect = lower value",1.01
same,normalized growth,"S. cerevisiae deletion strains, locus YIL066C, strain RNR3, stronger effect = lower value",1.02
same,normalized growth,"S. cerevisiae deletion strains, locus YIL073C, strain SPO22, stronger effect = lower value",1
same,normalized growth,"S. cerevisiae deletion strains, locus YIL125W, strain kgd1, stronger effect = lower value",0.999
same,normalized growth,"S. cerevisiae deletion strains, locus YIR030C, strain dcg1, stronger effect = lower value",0.999
same,normalized growth,"S. cerevisiae deletion strains, locus YJL095W, strain BCK1, stronger effect = lower value",1.02
same,normalized growth,"S. cerevisiae deletion strains, locus YJL134W, strain LCB3, stronger effect = lower value",1.01
same,normalized growth,"S. cerevisiae deletion strains, locus YJL168C, strain set2, stronger effect = lower value",0.998
same,normalized growth,"S. cerevisiae deletion strains, locus YJL187C, strain SWE1 (second series), stronger effect = lower value",1.03
same,normalized growth,[8],1.02
same,normalized growth,"S. cerevisiae deletion strains, locus YKL009W, strain mrt4, stronger effect = lower value",1
same,normalized growth,"S. cerevisiae deletion strains, locus YKL068W, stronger effect = lower value",0.993
same,normalized growth,"S. cerevisiae deletion strains, locus YKL085W, strain MDH1 (second series), stronger effect = lower value",1.01
same,normalized growth,"S. cerevisiae deletion strains, locus YKL085W, strain MDH1, stronger effect = lower value",1.01
same,normalized growth,[9],1.01
same,normalized growth,"S. cerevisiae deletion strains, locus YKR001C, strain vps1, stronger effect = lower value",1.02
same,normalized growth,[10],1.08
same,normalized growth,"S. cerevisiae deletion strains, locus YLR058C, strain SHM2, stronger effect = lower value",1.02
same,normalized growth,"S. cerevisiae deletion strains, locus YLR102C, strain apc9, stronger effect = lower value",1
same,normalized growth,[11],1.08
same,normalized growth,"S. cerevisiae deletion strains, locus YLR268W, strain sec22, stronger effect = lower value",1
same,normalized growth,"S. cerevisiae deletion strains, locus YLR330W, strain CHS5, stronger effect = lower value",1.01
same,normalized growth,"S. cerevisiae deletion strains, locus YLR342W, strain FKS1 (second series), stronger effect = lower value",0.984
same,normalized growth,"S. cerevisiae deletion strains, locus YLR371W, strain rom2, stronger effect = lower value",0.999
same,normalized growth,"S. cerevisiae deletion strains, locus YLR418C, strain cdc73, stronger effect = lower value",0.985
same,normalized growth,"S. cerevisiae deletion strains, locus YML016C, strain PPZ1, stronger effect = lower value",1.01
same,normalized growth,"S. cerevisiae deletion strains, locus YML032C, strain rad52, stronger effect = lower value",0.998
same,normalized growth,"S. cerevisiae deletion strains, locus YML124C, strain tub3, stronger effect = lower value",0.993
same,normalized growth,"S. cerevisiae deletion strains, locus YMR078C, strain ctf18, stronger effect = lower value",1.01
same,normalized growth,"S. cerevisiae deletion strains, locus YMR223W, strain ubp8, stronger effect = lower value",0.992
same,normalized growth,[12],1.01
same,normalized growth,[13],0.95
same,normalized growth,"S. cerevisiae deletion strains, locus YNL067W, strain RPL9B, stronger effect = lower value",1.02
same,normalized growth,"S. cerevisiae deletion strains, locus YNL233W, strain BNI4, stronger effect = lower value",1.02
same,normalized growth,"S. cerevisiae deletion strains, locus YNL250W, strain rad50, stronger effect = lower value",1.02
same,normalized growth,"S. cerevisiae deletion strains, locus YNL271C, strain bni1, stronger effect = lower value",1.01
same,normalized growth,"S. cerevisiae deletion strains, locus YNL298W, strain CLA4, stronger effect = lower value",0.988
same,normalized growth,"S. cerevisiae deletion strains, locus YNL307C, strain MCK1, stronger effect = lower value",1.01
same,normalized growth,"S. cerevisiae deletion strains, locus YNR052C, strain pop2, stronger effect = lower value",0.998
same,normalized growth,"S. cerevisiae deletion strains, locus YOL012C, strain htz1",0.805
same,normalized growth,"S. cerevisiae deletion strains, locus YOL147C, strain pex11, stronger effect = lower value",1.01
same,normalized growth,"S. cerevisiae deletion strains, locus YOR061W, strain CKA2, stronger effect = lower value",1.01
same,normalized growth,"S. cerevisiae deletion strains, locus YOR069W, strain VPS5, stronger effect = lower value",1.01
same,normalized growth,"S. cerevisiae deletion strains, locus YOR136W, strain idh2, stronger effect = lower value",0.998
same,normalized growth,"S. cerevisiae deletion strains, locus YOR144C, strain elg1, stronger effect = lower value",1
same,normalized growth,"S. cerevisiae deletion strains, locus YOR184W, strain ser1, stronger effect = lower value",1.01
same,normalized growth,"S. cerevisiae deletion strains, locus YOR316C, strain cot1, stronger effect = lower value",1.01
same,normalized growth,[14],1.01
same,normalized growth,"S. cerevisiae deletion strains, locus YPR119W, strain clb2, stronger effect = lower value",1
same,normalized growth,"S. cerevisiae deletion strains, locus YPR141C, strain kar3, stronger effect = lower value",0.992
same,normalized growth,"S. cerevisiae deletion strains, locus YPR163C, strain tif3, stronger effect = lower value",1.01
same,normalized growth,"S. cerevisiae deletion strains, locus YPR167C, strain met16, stronger effect = lower value",1
same,normalized growth,"S. cerevisiae deletion strains, strain wtn01, stronger effect = lower value",1.01
O=C(O)CSCC(=O)N1CCc2c([nH]c3ccccc23)C1C(F)(F)F (centres undefined),normalized growth,[1],1.01
same,normalized growth,[2],1.01
same,normalized growth,"S. cerevisiae deletion strains, locus YCL061C, strain MRC1, stronger effect = lower value",1.04
same,normalized growth,[3],1.01
same,normalized growth,[4],1
same,normalized growth,[5],0.936
same,normalized growth,[6],0.997
same,normalized growth,"S. cerevisiae deletion strains, locus YGR078C, strain PAC10, stronger effect = lower value",1.05
same,normalized growth,[7],1.16
same,normalized growth,"S. cerevisiae deletion strains, locus YHR087W, strain rtc3, stronger effect = lower value",1
same,normalized growth,[8],1.02
same,normalized growth,"S. cerevisiae deletion strains, locus YJR075W, strain HOC1, stronger effect = lower value",1.03
same,normalized growth,[9],1
same,normalized growth,[10],1.04
same,normalized growth,"S. cerevisiae deletion strains, locus YLR058C, strain SHM2 (second series), stronger effect = lower value",1.02
same,normalized growth,"S. cerevisiae deletion strains, locus YLR085C, strain ARP6, stronger effect = lower value",1.09
same,normalized growth,[11],1.01
same,normalized growth,"S. cerevisiae deletion strains, locus YML094W, strain GIM5, stronger effect = lower value",1
same,normalized growth,"S. cerevisiae deletion strains, locus YMR219W, strain ESC1, stronger effect = lower value",1.02
same,normalized growth,[12],1.02
same,normalized growth,[13],1.1
same,normalized growth,"S. cerevisiae deletion strains, locus YNL128W, strain TEP1, stronger effect = lower value",0.987
same,normalized growth,"S. cerevisiae deletion strains, locus YNL153C, strain GIM3, stronger effect = lower value",1.01
same,normalized growth,"S. cerevisiae deletion strains, locus YNL298W, strain CLA4 (second series), stronger effect = lower value",1.05
same,normalized growth,"S. cerevisiae deletion strains, locus YNL322C, strain KRE1, stronger effect = lower value",1.02
same,normalized growth,"S. cerevisiae deletion strains, locus YNR030W, strain Alg12, stronger effect = lower value",1.02
same,normalized growth,"S. cerevisiae deletion strains, locus YOL006C, strain TOP1, stronger effect = lower value",1.11
same,normalized growth,"S. cerevisiae deletion strains, locus YPL055C, strain LGE1, stronger effect = lower value",0.991
same,normalized growth,[14],1.22 [resistant] (active)
same,normalized growth,"S. cerevisiae deletion strains, locus YPR135W, strain CTF4, stronger effect = lower value",1.06
same,normalized growth,"S. cerevisiae strains, strain wild type, stronger effect = lower value",0.993
